# High-throughput results deposited in PubChem BioAssay by National Center for Advancing Translational Sciences (NCATS).
# Sampled rows, rich in hits. Any-hit rate of the full collection: about 3.8%.
# S2 tox: Viability Counterscreen for Primary qHTS for Inhibitors of ATXN expression. S2 cells (HEK-293 line with an ATXN2-luciferase reporter) viability, CellTiter-Fluor protease fluorescence, 24 h. Potency, µM (titrated, usually from 56.7 µM), usual class: cytotoxic. 400,000 tested, 0.49% active. AID 651635, 2014; note: nearly all actives have a fitted effect of over 40% in size
# ATXN2 expr inh: Primary qHTS for Inhibitors of ATXN expression. AID 1745845, 2022. HEK-293 ATXN2-luciferase reporter, luminescence, 24 h. 360,000 tested, 0.72% active. Potency, µM (highest dose often 57 µM), for inactives: at the highest dose activity change, negative = inhibition, most hits filed as inhibitors; note: % is set by controls: 0 for no effect and ±100 for the full control effect; nearly all actives have a fitted effect of over 55% in size
#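 qHTS (up to 57 uM final) was run with 24 h compound exposure of reporter cells at 37 °C. Each well was multiplexed: SteadyGlo luminescence measured ATXN2-luciferase expression after a fluorogenic Gly-Phe-AFC viability readout (25 uM final).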
# Nrf2 inh: Nrf2 qHTS screen for inhibitors; A549 ARE-Fluc reporter, luciferase luminescence, 18-24 h; Potency, µM (highest dose often 46 µM), without a hit: at the highest dose activity change, negative = inhibition, hits mostly inhibitors; 360,000 tested, 2.1% active; AID 504444, 2011; note: % is set by controls: 0 for no effect and ±100 for the full control effect; nearly all actives have a fitted effect of over 60% in size
#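 Reporter: ARE-Fluc in A549. Exposure: 18-24 h, 37 °C, 5% CO2, 5% FBS OPTI-MEM. Readouts: fluorescent cytotoxicity (CellTiter-Fluor), then luminescent Nrf2 signal after BugLite.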
# HepG2 tox-1: qHTS for Inhibitors of TGF-b: Cytotox Counterscreen. HepG2 CAGA-GFP viability, ATP luminescence, 18 h. Potency, µM (top dose mostly 46.1 µM), inactives show at the highest dose activity change, negative = cytotoxicity, actives largely listed as cytotoxic. 410,000 tested, 0.76% active
#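 HepG2 CAGA-GFP cells (1000/well, DMEM with 1% FBS) received compound, then TGF-beta at 500 pg/mL final, and were incubated 18 hours at 37 degrees C. Viability was read by CellTiter-Glo luminescence. Media-only wells were set as complete cell-killing and DMSO as no toxicity.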
# TGFb SMAD3 inh: qHTS for Inhibitors of TGF-b; HepG2 CAGA-GFP TGF-b/SMAD3 reporter, GFP fluorescence, 18 h; TGF-beta stimulated, 500 pg/mL final; Potency, µM (top dose mostly 46.1 µM), for inactives: at the top dose activity, negative = inhibition, most hits filed as inhibitors; 410,000 tested, 1.2% active; AID 588855, 2011; note: % is set by controls: 0 for no effect and ±100 for the full control effect; nearly all actives have a fitted effect of over 65% in size
#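 Smad-responsive CAGA-GFP expression was quantified in HEPG2 cells exposed to compounds and 500 pg/mL final TGF-beta for 18 h at 37 degrees C; unstimulated wells defined full inhibition.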
# A549 tox: Nrf2 qHTS screen for inhibitors: counterscreen for cytotoxicity | A549 ARE-Fluc cells, CellTiter-Fluor viability, 18-24 h | Potency, µM (highest dose often 46 µM), for the others: top-dose activity change, negative = cytotoxicity, actives largely listed as inhibitors | 390,000 tested, 0.16% active | AID 504648, 2011; note: % is set by controls: 0 for no effect and ±100 for the full control effect
#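 A549 ARE-Fluc cells in 5% FBS OPTI-MEM, 5000 cells/well, rested 2 h then exposed to compounds in concentration-response for 18-24 h at 37 °C. Viability by CellTiter-Fluor fluorescence (Ex 405/Em 525) after 30 min; luciferase luminescence (BugLite, 15 min, RT) read afterwards.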
# TGFb confirm: qHTS for Inhibitors of TGF-b: Confirmation of Cherry Picks; shares compounds with TGFb SMAD3 inh; HepG2 CAGA-GFP TGF-b reporter, GFP fluorescence, 18 h; cells stimulated with TGF-beta, 500 pg/mL; Potency, µM (series often up to 46.1 µM), for the others: at the highest dose activity, negative = inhibition, hits mostly inhibitors; 1,600 tested, 63% active; AID 720534, 2013; note: % is set by controls: 0 for no effect and ±100 for the full control effect; nearly all actives have a fitted effect of over 65% in size
# HepG2 tox-2: qHTS for Inhibitors of TGF-b: Cytotox Counterscreen for Cherry Picks; shares compounds with TGFb SMAD3 inh; HepG2 CAGA-GFP viability, ATP luminescence, 18 h; cells stimulated with TGF-beta, 500 pg/mL; Potency, µM (highest dose often 46.1 µM), for inactives: at the top dose activity, negative = cytotoxicity, hits mostly inhibitors; 1,600 tested, 27% active; AID 720535, 2013; note: % is set by controls: 0 for no effect and ±100 for the full control effect; nearly all actives have a fitted effect of over 70% in size
# CCL64 TGFb inh: qHTS for Inhibitors of TGF-b: CCL64 Cells Orthogonal Assay for Cherry Picks; shares compounds with TGFb SMAD3 inh; CCL64 CAGA-GFP reporter, TGF-b stimulated, GFP fluorescence, 18 h; Potency, µM (doses to about 46.1 µM), inactives show top-dose activity, negative = inhibition, most hits filed as inhibitors; 1,600 tested, 41% active; AID 720536, 2013; note: nearly all actives have a fitted effect of over 65% in size
# TGFb COP inh: qHTS for Inhibitors of TGF-b: Hit Validation in HepG2 Cells using COP promoter | Potency, µM (series often up to 46.1 µM), inactives show top-dose activity, negative = inhibition, usual class: inhibitors | HepG2 COP-GFP TGF-b reporter, GFP fluorescence, 18 h; cells stimulated by added recombinant TGF-beta | shares compounds with TGFb SMAD3 inh | 1,600 tested, 3% active | AID 720537, 2013; note: nearly all actives have a fitted effect of over 70% in size
# * hit, by the source's call; i = inactive; ? = inconclusive; . = no result given; [ ] = another dose, or the depositor's remark. Calls come from the whole dose curve; as a rule, active = well fitted curve in the direction sought with a large enough effect; inconclusive = small, poorly fitted or top-dose-only effect, or another doubt; inactive = no such curve, though single readings can be large; an effect the other way counts as inactive or inconclusive. Potency is the fitted concentration of half-maximal effect.
SMILES,S2 tox,ATXN2 expr inh,Nrf2 inh,HepG2 tox-1,TGFb SMAD3 inh,A549 tox,TGFb confirm,HepG2 tox-2,CCL64 TGFb inh,TGFb COP inh
CCCN(CCC)CCNC(=O)c1sc2nc3n(c(=O)c2c1C)CCCCC3,.,.,28.5%,-24.1%,3.3%,-17.9%,.,.,.,.
CC(=O)c1ccc(-c2cnc3c(NC=O)cc(-c4ccccc4Oc4ccccc4)cn23)cc1,.,?,.,-15.1%,11.2µM*,.,?,-17.5%,?,54.2%
CCOCCCNC(=O)c1cnc2sc(N3CCCCCC3)nn2c1=O,.,.,-9.8%,2.5%,0.0%,4.3%,.,.,.,.
O=[N+]([O-])c1cccc(N=Nc2ccc(O)cc2O)c1,?,?,?,-27.3%,2.51µM*,?,11.6µM*,8.2µM*,5.8µM*,65.5%
O=C(/C=C/c1ccc(Cl)cc1)Nc1nc(-c2cccs2)ns1,.,.,?,-18.7%,-25.9%,-12.0%,.,.,.,.
COc1ccc(C=C(C#N)C(=O)c2ccccc2)cc1,i,2.5%,.,.,.,.,.,.,.,.
CN1CC=C2C(C#N)=C(N)C(C#N)(C#N)C(CCc3ccccc3)C2C1 (centres undefined),i,-11.9%,-4.8%,-18.0%,64.5%,1.0%,.,.,.,.
Cc1cccc(-c2c3c(=O)n(C)c(=O)n(C)c3cn2-c2cc(N)c(Cl)cc2Cl)c1,.,.,?,-21.8%,?,-15.2%,.,.,.,.
CC(C)OCCCn1c(SCc2ccccc2C#N)nc2c(sc3ccccc32)c1=O,i,6.6%,.,-21.4%,-28.7%,0.8%,.,.,.,.
CCN(C(=O)c1nn(-c2ccc(OC)c(Cl)c2)c(=O)c2c1c1ccccc1n2C)c1cccc(C(F)(F)F)c1,i,-2.4%,-14.5%,-14.1%,-2.1%,-4.8%,.,.,.,.
O=C(Cn1cnc2c(nnn2Cc2ccc(F)cc2)c1=O)Nc1ccccc1,?,-6.5%,-4.9%,5.6%,21.3%,-2.8%,.,.,.,.
COc1ccc(-c2cnc(N)nc2-c2ccc(OC)cc2)cc1,i,-1.7%,2.1%,-24.9%,3.3%,14.3%,.,.,.,.
O=S(Cc1ccc(Br)cc1)Cc1nnc(SCc2ccc(Br)cc2)n1-c1ccccc1 (centres undefined),i,-34.9%,?,-40.8%,8.91µM*,-17.8%,20.6µM*,?,?,44.4%
Clc1ccc2nc(-c3ccco3)c(Cc3ccccc3)n2c1,?,-28.2%,.,-18.5%,11.2µM*,.,14.6µM*,?,?,19.5%
Cc1ccc(NC(=S)NCCc2c[nH]c3ccccc23)c(C)c1,.,.,-10.8%,-46.2%,10µM*,-1.2%,-20.9%,-23.0%,?,20.3%
Cc1ccc(NC(=O)c2nc[nH]c2C(=O)NCCCNC(=O)c2[nH]cnc2C(=O)Nc2ccc(C)cc2)cc1,i,2.0%,-0.7%,-1.6%,?,-0.6%,?,?,?,?
O=[N+]([O-])c1ccc(S(=O)(=O)c2ccccc2)nc1,.,.,?,14.1µM*,2.51µM*,-20.3%,4.11µM*,5.8µM*,3.26µM*,8.2µM*
Cc1ccc(NC(=O)/C=C/c2ccc([N+](=O)[O-])s2)c(C)c1,?,8.91µM*,?,7.94µM*,5.01µM*,?,?,10.3µM*,4.11µM*,25.6%
CN(C)c1ccc(/C=C/c2ccnc3ccc(N)cc23)cc1,.,.,.,-34.0%,7.2%,.,.,.,.,.
COc1ccc2[nH]c3c(NCc4ccco4)ncnc3c2c1,i,-18.5%,?,-6.9%,-13.8%,6.7%,.,.,.,.
NS(=O)(=O)c1ccc(CCNCc2ccccc2OCc2ccc(Cl)cc2)cc1,i,?,-22.2%,-91.2%,?,-11.1%,.,.,.,.
COC(=O)[C@]1(Cc2ccccc2)N[C@H](CN(C)C(=O)Nc2ccc(C(F)(F)F)cc2)[C@@H]2C(=O)N(Cc3ccccc3)C(=O)[C@@H]21,i,-24.8%,?,-28.6%,10µM*,?,20.6µM*,-27.2%,8.2µM*,-3.7%
C=Cc1ccc(CN2C(=O)N(c3ccc(CC)cc3)S(=O)(=O)c3ccccc32)cc1,i,4.0%,.,-8.5%,?,4.4%,.,.,.,.
COc1ccc(C)c2sc(N(CCCN(C)C)C(=O)c3ccc(S(=O)(=O)N4CCc5ccccc5C4)cc3)nc12,.,28.2µM*,?,7.08µM*,5.01µM*,?,4.61µM*,5.17µM*,5.17µM*,?
COc1nc(Nc2nc3ccccc3c(=O)[nH]2)nc2ccc(C)cc12,?,50.0%,?,-3.3%,5.62µM*,?,4.11µM*,4.11µM*,1.46µM*,29.2%
SMILES,S2 tox,ATXN2 expr inh,Nrf2 inh,HepG2 tox-1,TGFb SMAD3 inh,A549 tox,TGFb confirm,HepG2 tox-2,CCL64 TGFb inh,TGFb COP inh
CCCCSc1nc(C)cc(SCC(=O)N/N=C/c2cccc(OC)c2O)n1,?,7.08µM*,-4.3%,-26.2%,7.94µM*,-5.8%,8.2µM*,?,11.6µM*,-1.2%
NC(=O)C1CCN(C(=O)Nc2csc3ccccc23)CC1,i,-21.1%,2.3%,-5.5%,-4.2%,0.5%,.,.,.,.
Brc1cccc(-c2nc3ccc(Br)cn3c2Cc2ccsc2)c1,?,8.5%,.,-7.3%,11.2µM*,.,23.1µM*,?,?,-4.5%
O=C1NC(=Nc2ccccc2Cl)S/C1=C\c1cccc([N+](=O)[O-])c1,i,-23.7%,28.7%,-26.6%,?,-1.5%,.,.,.,.
COc1ccc(S(=O)(=O)Nc2ccccc2C(=O)Nc2nc(-c3ccc(F)cc3)cs2)cc1OC,i,?,?,-38.4%,7.08µM*,?,10.3µM*,?,8.2µM*,48.3%
CNc1nc(NCc2ccccc2)c2ccccc2n1,i,?,?,-35.2%,?,?,.,.,.,.
